Experimental findings from PubChem BioAssay (NCI) are described below.

Several values for one entry are separate records, joined by “and”; a condition that tells them apart may be missing. Equal entries are not always repeated. Compounds without any hit were thinned out: in the full panel of roughly 79,000, 15% have a hit. Activity calls are given as the source filed them. No stated cut-off is given here; in the data, active means growth inhibition above about 70%; inactive means the rest.

The nature of this experiment: NCI Yeast Anticancer Drug Screen. Data for the cln2 rad14 strain (AID 165).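 Further: 0% = growth equal to vehicle treated cultures.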 The following applies: S. cerevisiae cln2 rad14 strain, stronger effect = higher value; at 50.0 µM unless noted. The essentials: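 Yeast strain cln2 rad14, bearing defects in cell cycle control and DNA repair, serves as the test system; values reflect growth inhibition compared with vehicle.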
Regarding `CNC(=S)NCOCCOC(C)=O`, the growth inhibition was -26.9% (inactive).

For the compound `O=C(Cc1ccccc1)CC(CC(=O)Cc1ccccc1)c1ccccc1`, the growth inhibition is 15.8% (inactive).

Turning to `O=CC(CO)C(C=O)n1ncc2ccccc21` (stereo not drawn), the growth inhibition is 9.55% (inactive).

As for `[CH3][Sn]([CH3])([S]P(=S)(c1ccccc1)c1ccccc1)[S]P(=S)(c1ccccc1)c1ccccc1`, the growth inhibition is -15.8% (inactive).

As for `N=c1oc(-c2ccccc2)cc2ccccc12`, the growth inhibition was -45.8% (inactive).

As to `COc1cc(OC)c2c(c1)OC(c1cccnc1)C(c1ccccc1)C2=O` (stereo not drawn), the growth inhibition was -27.7% (inactive).

As to `O=C1C=CC(=Nc2ccc3c(c2)-c2ccccc2C3)O1`, the growth inhibition is -9.9% (inactive).

As for `COC(=O)Nc1ccc(Cc2ccc(NC(=O)OC)cc2)cc1`, the growth inhibition is 15.7% (inactive).

Take `Cc1nc(N(C)C)oc(=O)c1CCc1ccccc1`: the growth inhibition is 0.2% (inactive).

On to `CCN(CC)c1ccc(N=Nc2ccc(-c3nc4cccnc4o3)cc2)cc1`, for which the growth inhibition is -1.7% (inactive).

`CCCCCCCCCCCCCCCCCC(=O)CBr`: the growth inhibition is -25.4% (inactive).

With `C(=Nc1cccc2ccccc12)c1cccs1`, the growth inhibition is -19% (inactive).

In the case of `COC(=O)c1ccccc1-c1ccccc1C(=O)O`, the growth inhibition is -13.8% (inactive).

In the case of `C#CCOC(=O)Nc1ccccc1`, the growth inhibition was -72.2% (inactive) and -54.2% (inactive).

With `CC1=Nc2ccc([N+](=O)[O-])cc2C1(C)C`, the growth inhibition was -2.15% (inactive).

As to `CCOC(Cn1ccc[n+]1CC(=O)c1ccccc1)OCC`, the growth inhibition was -21.6% (inactive).

For `Cc1nc(C(N)=S)sc1C(=O)C/C(=N/N)C(=O)Nc1ccc(Cl)cc1`, the growth inhibition is -3.65% (inactive).

For the compound `Cc1nc(CO)c(-c2ccc([N+](=O)[O-])cc2)o1`, the growth inhibition was -20.4% (inactive).
